# Compound activity from PubChem.
# These entries were drawn from the full list.
# PostGolgi yeast – growth inhibition of a yeast mutant, post-Golgi transport screen | AID 739 | post-Golgi transport phenotypic cell assay | inhibition, % at 10 µM | 98,000 compounds, 0.9% hits;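 further: yeast cells grown in 1536-well plates; yeast grown about 18 h at 30C before absorbance read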
# CYP2C19 inhib – blocks human cytochrome P450 2C19; CYP2C19 Supersomes, luciferin-H EGE luminescence, 30 min; 96,000 compounds, 21% hits; P33261; inhibition, % at 5 µM;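 active means CYP2C19 inhibition above a set limit at 5 µM in the primary screen, cut at about 50% in these data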
# CYP2C9 act – activators of human CYP2C9; P11712; recombinant CYP2C9, luciferin-H conversion, luminescence; active compounds read high; factor 1 = untreated enzyme, 0 = blocked; activation factor at 5 µM; 96,000 compounds, 1.4% hits; AID 1024;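 active means activation factor of 2 or more for CYP2C9 at a 5 µM dose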
# Target sequence (P11712 whole entry, looked up): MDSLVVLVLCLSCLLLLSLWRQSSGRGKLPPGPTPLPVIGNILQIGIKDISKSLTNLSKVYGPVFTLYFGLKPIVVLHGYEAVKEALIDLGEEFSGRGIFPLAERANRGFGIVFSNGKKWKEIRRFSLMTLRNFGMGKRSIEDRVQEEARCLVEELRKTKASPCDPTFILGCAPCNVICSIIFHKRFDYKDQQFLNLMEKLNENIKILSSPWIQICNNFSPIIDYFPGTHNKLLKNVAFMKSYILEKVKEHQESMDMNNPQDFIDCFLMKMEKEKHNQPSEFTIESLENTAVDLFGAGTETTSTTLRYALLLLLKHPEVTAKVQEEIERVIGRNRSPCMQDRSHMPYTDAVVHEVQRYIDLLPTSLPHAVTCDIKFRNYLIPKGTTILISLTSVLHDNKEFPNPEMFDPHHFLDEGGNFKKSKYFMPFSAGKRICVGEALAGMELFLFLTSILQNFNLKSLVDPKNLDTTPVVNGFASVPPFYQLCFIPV
# CYP2C19 act – activators of human cytochrome P450 2C19; recombinant CYP2C19, luciferin-H EGE luminescence; active compounds read high; 0 = fully inhibited enzyme, 1 = untreated enzyme; activation factor at 5 µM; 96,000 tested, under 10 active; AID 1025;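 active means activation factor of at least 2 at 5 µM in the primary screen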
# CYP2C9 inh – inhibitors of human CYP2C9. P11712. CYP2C9 Supersomes, luciferin-H conversion, luminescence. inhibition, % at 5 µM. 96,000 compounds, 20% hits;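 active means blocking of liver enzyme CYP2C9 beyond about 50% at 5 µM, limit read from the data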
# PostGolgi ctrl – inhibits growth of the yeast control strain | efflux-deficient yeast background strain, growth absorbance A615, 16 h | inhibition, % at 10 µM | 98,000 compounds, 5% hits | AID 738
# Hits are given with their value; n = inactive; x = no result given. Unless noted, no stated cut-off is given here; in the data, active means inhibition above about 30%; inactive means the rest.
SMILES,PostGolgi yeast,CYP2C19 inhib,CYP2C9 act,CYP2C19 act,CYP2C9 inh,PostGolgi ctrl
O=C(NC1CCCCCC1)C1c2ccccc2C(=O)N1Cc1cccnc1 (stereo not given),n,52,n,n,n,n
Cc1cc(-c2ccccc2)c(C#N)c(SCC(N)=O)n1,n,n,3,n,n,n
Cc1ccc(NC(=O)C2CCCN(S(=O)(=O)c3cccs3)C2)cc1 (stereo not given),n,n,n,n,n,n
Cc1c(NC(=O)c2ccc3ncccc3c2)c(=O)n(-c2ccccc2)n1C,n,n,n,n,n,n
CN(Cc1ccccc1)S(=O)(=O)c1ccc2c(c1)OCCO2,n,87,n,n,n,n
CC12CCC(c3nnc(SCC(=O)Nc4cccc5ccccc45)nc31)C2(C)C (stereo not given),n,n,n,n,n,n
O=C(CSc1nnc(-c2ccc(Cl)cc2)n1Cc1ccco1)NCc1ccc2c(c1)OCO2,n,n,n,n,56,n
Cc1ccccc1Cn1cc(NC(=O)COc2ccccc2)cn1,n,n,n,n,n,n
COc1cccc(CNc2ccc3c(c2)CCC3)c1,n,n,n,n,n,n
O=C(CN1CCNCC1)Nc1ccccc1Cl,n,n,n,n,n,n
O=C(c1ccco1)c1cn[nH]c1-c1ccc(Cl)cc1O,n,92,n,n,51,n
CCCCn1c(NCCC)nc2c1c(=O)[nH]c(=O)n2C,n,n,n,n,n,n
COc1cccc(NC(=O)N[C@@H](Cc2ccccc2)C(=O)O)c1,n,n,n,n,n,n
O=C(NC(=S)NCc1ccccc1)C1CCCCC1,n,n,n,n,n,n
Cc1cccc(OCCCC(=O)N2CCCc3ccccc32)c1C,n,83,n,n,n,n
CCCCc1ccc(NC(=O)N[C@H](C(=O)O)C(C)CC)cc1 (stereo not given in full),n,n,n,n,n,n
CC1=C(C#N)C2C(/C1=N/O)C2(C)C (stereo not given),n,n,n,n,n,n
Cc1c(S(=O)(=O)Nc2cccc(Cl)c2)c(=O)n(C)c(=O)n1C,n,50.9,n,n,n,n
COc1ccc(O)c(C(=O)c2cnn(C(=O)c3cc(C)oc3C)c2)c1,n,n,n,n,n,n
CN(C)c1ncc(S(=O)(=O)c2ccc(Cl)cc2)c(-c2ccccc2)n1,n,97.0,n,n,60.5,n
Cc1ccc(-c2noc(CCC(=O)NCCc3ccccc3Cl)n2)cc1,n,n,n,n,n,n
N#CCC(=O)N/N=C/c1ccc(OS(=O)(=O)c2ccccc2)cc1,n,n,n,n,n,n
CC(C)n1nnnc1SCC(=O)NNC(=O)C1CCCCC1,n,n,n,n,n,n
COc1cc(CCC(=O)N2CCN(S(=O)(=O)c3ccc(C)c(C)c3)CC2)cc(OC)c1OC,n,56,n,n,n,n
CC(C)CC(/C(O)=C(\C#N)c1nc2ccccc2[nH]1)N1C(=O)c2ccccc2C1=O (stereo not given),n,96,n,n,95,n
SMILES,PostGolgi yeast,CYP2C19 inhib,CYP2C9 act,CYP2C19 act,CYP2C9 inh,PostGolgi ctrl
Cc1nc2ccc(S(=O)(=O)NC(C(=O)Nc3nc4ccc(Cl)cc4s3)C(C)C)cc2s1 (stereo not given),n,84,n,n,92,n
COc1ccc(NC(=O)C2CCC(=O)N2S(=O)(=O)c2ccc(C)cc2)c(OC)c1 (stereo not given),n,n,n,n,n,n
C=C(C)C(=O)OCCCCCCOc1ccc(C(=O)O)cc1,n,n,n,n,n,n
CC1CCN(c2nc3c(c(=O)[nH]c(=O)n3C)n2CCSc2nc3ccccc3o2)CC1,n,n,n,n,n,n
Cc1nc(NCCCO)c(C#N)c2c1COC(C)(C)C2,n,n,n,n,n,n
COc1cccc(C(=O)N2CCN(Cc3cccc(F)c3)CC2)c1,n,98,n,n,n,n
O=C(CCn1cccc1)NC1CCCc2ccccc21 (stereo not given),n,n,n,n,n,n
COC(=O)c1ccc(C2NC(C(=O)O)CS2)cc1 (stereo not given),n,n,n,n,n,n
COc1ccc(C(CC(=O)N2CCOCC2)C(C)C)cc1 (stereo not given),n,x,x,x,x,n
CCN(C(=O)COC(=O)c1ccc(OCc2c(C)noc2C)cc1)c1ccccc1,n,n,n,n,n,n
Cc1ccc(S(=O)(=O)N2CCCC(C(=O)NCc3cccnc3)C2)cc1Cl (stereo not given),n,86,n,n,n,n
Cc1cc(NCc2ccccn2)ccc1Br,n,63,n,n,n,n
O=C(OCC(=O)N1CCN(C(=O)c2ccco2)CC1)c1cn(-c2ccccc2)nc1-c1ccccc1,48,n,n,n,68,101
O=C(NCc1ccc2c(c1)OCO2)c1ccc2c(c1)C(=O)N(Cc1cccnc1)C2=O,n,n,n,n,51,n
CCN(CC)S(=O)(=O)c1cccc(C(=O)N[C@H](C(=O)OCC(N)=O)C(C)C)c1,n,n,n,n,n,n
Cc1nccc2[nH]c(=O)c(C(=O)NC3CCCCC3C)cc12 (stereo not given),n,n,n,n,n,n
CCOC(=O)CCCCC(=O)c1[nH]c(=O)[nH]c1CSc1nc2ccccc2[nH]1,n,x,x,x,x,n
Cc1c(C(=O)NCCC2=CCCCC2)oc2ccc(S(=O)(=O)N3CCC4(CC3)OCCO4)cc12,n,n,n,n,n,n
CC(O)c1c(OCc2ccccc2)ncnc1OCc1ccccc1 (stereo not given),n,n,n,n,n,n
Cn1c(=O)c(Oc2cc(Cl)cc(Cl)c2)nc2ccccc21,n,n,n,n,n,n
CCOC(=O)N1CCN(C(=O)c2cc3cc(Br)ccc3oc2=O)CC1,n,n,n,n,n,n
Cc1ccc(Nc2c3c(nc4ncnn24)CCC3)cc1,n,60,n,n,n,n
CC1(C)Cc2c(C#N)c(SCC(=O)c3ccccc3)nc(N3CCOCC3)c2CO1,n,62,n,n,92,n
O=C(CSc1nc2ccccc2c(=O)n1NC(=O)c1ccccc1)c1ccc(Cl)cc1,n,n,n,n,78,n
